Screens (PubChem BioAssay)
FMDV antiviral = antivirals against foot and mouth disease virus; FMDV antiviral cell-based qHTS; Potency, µM (titrated, usually from 57.9 µM), inactives show at the highest dose activity change, negative = inhibition, most hits filed as inhibitors; actives 1.2% (n = 410,000); AID 1159524; calls by dose curve; tested in HEK293T cells; further: read-out not given here; potency means the concentration at half of the fitted maximal effect; on the % scale 0 is the no-effect control and ±100 the full control effect; nearly all actives have a fitted effect of over 45% in size
Shiga inhibitor = Shiga toxin inhibition; Vero cells, Shiga toxin protein synthesis inhibition reporter; inhibition, % at 38.7 µM; actives 9.2% (n = 290,000); in the data active means inhibition mostly above about 28%, no sharp cut-off; inactive means mostly below about 43%; further: 0% is about no effect
Sm TGR inh = blocks Schistosoma mansoni thioredoxin glutathione reductase; purified TGR, DTNB reduction, TNB absorbance 405 nm; Q962Y6; Potency, µM (doses to about 114 µM), without a hit: at the highest dose activity change, negative = inhibition, actives largely listed as inhibitors; actives 3% (n = 360,000); active means well fitted inhibition curve with a large enough effect; inconclusive means small, poorly fitted or top-dose-only effect; inactive means no such curve, though single readings can be large or run the other way; further: potency means the concentration at half of the fitted maximal effect; on the % scale 0 is the no-effect control and ±100 the full control effect; nearly all actives have a fitted effect of over 60% in size
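TGR 20 nM + NADPH 100 uM (dispensed conc.), cpd preinc 15 min RT; start with NADPH (500 uM addition) then DTNB (15 mM addition). Kinetic TNB absorbance, 405 nm filter. Four-parameter Hill fit across titration.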
Cycloheximide cs = counter-screen hit for Shiga toxin inhibitors, cycloheximide | cell reporter, cycloheximide protein synthesis inhibition counterscreen | max response, % | actives 12% (n = 300,000); in the data active means max response mostly above about 13%, no sharp cut-off; inactive means mostly below about 14%; further: read at 38.3 µM for the half of the compounds with a filed dose; 0% is about no effect
Active calls of the source: *; [ ] = dose if it differs, or a comment. This is a sample that favours compounds with a hit; in the whole collection about 12% have one here.

What do the screens show for `CCN(CC)c1ccc(/C=C2/SC(=O)N(C(C)C)C2=O)o1`?
FMDV antiviral: 10.6%; Shiga inhibitor: -7.4; Sm TGR inh: 11.2µM*; Cycloheximide cs: -5.3

What do the screens show for `Cc1ccc(CNC(=O)[C@]2(C(F)(F)F)C[C@H](CCc3ccccc3)CCCO2)o1`?
Shiga inhibitor: -5.0; Cycloheximide cs: 10.0

Results for CS(=O)(=O)c1ccc2nc(NC(=O)c3ccccc3)sc2c1 ?
FMDV antiviral: 2.5%; Shiga inhibitor: 38.6*; Sm TGR inh: 3.4%; Cycloheximide cs: 28.4*

Results for CNc1cc(-c2ccccc2C(F)(F)F)ncn1 ?
FMDV antiviral: 2.6%

Results for O=C(c1ccco1)N1CCN(C(=O)C2Cc3ccccc3CN2S(=O)(=O)c2ccc(F)cc2)CC1 (stereo not given) ?
FMDV antiviral: -9.2%; Shiga inhibitor: 17.7; Sm TGR inh: 50.1µM*; Cycloheximide cs: -3.1

Results for Cc1ccc(Cn2cc(C=O)c(-c3ccc(C)cc3)n2)cc1 ?
FMDV antiviral: 20.5%; Shiga inhibitor: 78.0*; Sm TGR inh: -18.8%; Cycloheximide cs: 51.7*

How did O=C(O)CSc1cccc[n+]1[O-] do in these assays?
FMDV antiviral: 4.3%; Shiga inhibitor: -7.6; Sm TGR inh: 5.8%; Cycloheximide cs: 0.5

Results for COCCn1c(SCC(=O)c2ccc(Cl)cc2)nnc1C(C)C ?
FMDV antiviral: -9.4%; Shiga inhibitor: 0.6; Sm TGR inh: 39.8µM*; Cycloheximide cs: 1.1

How did O=C(NC(=S)NC1CCCCCC1)c1cncc(Br)c1 do in these assays?
FMDV antiviral: 45.6%; Shiga inhibitor: 84.9*; Sm TGR inh: -20.7%; Cycloheximide cs: 39.7*

What do the screens show for `O=C(N/N=C/c1cccnc1)C(O)c1ccccc1` (stereo not given)?
FMDV antiviral: 24.7%; Shiga inhibitor: 8.9; Sm TGR inh: 5.5%; Cycloheximide cs: -0.9

What do the screens show for `Cc1ccc(CNC(=O)CCCCCn2c(=O)c3sccc3n(CC(=O)N(C)c3ccccc3)c2=O)cc1`?
FMDV antiviral: -11.7%; Sm TGR inh: -6.0%

How did COc1ccc(CN2CCC3(CCC(CNC(=O)c4ccco4)O3)CC2)c(OC)c1C (stereo not given) do in these assays?
FMDV antiviral: -15.4%

What do the screens show for `Cc1cc(N2CCCC2=O)cc(C)c1CN1C(=O)c2ccccc2C1=O`?
Shiga inhibitor: 14.8; Sm TGR inh: -6.2%; Cycloheximide cs: 26.9*

Results for CC1S/C(=N/N=C2CCC(C(C)(C)C)CC2)NC1=O (stereo not given) ?
FMDV antiviral: 18.9%; Shiga inhibitor: 24.6; Sm TGR inh: 8.4%; Cycloheximide cs: 25.9*

Results for CC(=O)c1c(C)oc2ccc(N(C(=O)Oc3ccccc3)S(=O)(=O)c3ccc(Cl)cc3)cc12 ?
FMDV antiviral: -1.1%; Sm TGR inh: -3.4%

How did COc1cc(C=C2C(=O)NC(=O)NC2=O)ccc1OCc1ccc([N+](=O)[O-])cc1 do in these assays?
FMDV antiviral: 69.5%; Shiga inhibitor: 101.7*; Sm TGR inh: 25.1µM*; Cycloheximide cs: 59.2*

What do the screens show for `CC(=O)Nc1ccccc1-c1nc2ccccc2n(CC(=O)c2ccc(Br)cc2)c1=O`?
FMDV antiviral: -21.7%; Sm TGR inh: -1.6%

How did CCN(C(=O)Cn1nnc2sc(-c3ccccc3)cc2c1=O)c1cccc(C)c1 do in these assays?
FMDV antiviral: 14.1%; Sm TGR inh: -1.8%

How did COc1cc(Cl)ccc1OCc1cc(C(=O)N(C)Cc2cccc3cnccc23)no1 do in these assays?
FMDV antiviral: inconclusive; Shiga inhibitor: 70.4*; Sm TGR inh: inconclusive; Cycloheximide cs: 61.4*

Results for Cc1ccccc1NC(=S)NC(=O)CCc1ccccc1 ?
FMDV antiviral: 5.2%; Shiga inhibitor: 18.5; Sm TGR inh: inconclusive; Cycloheximide cs: 16.8*

How did O=C(Nc1ccc(-c2noc(CCc3ccccc3)n2)cc1)c1ccco1 do in these assays?
FMDV antiviral: -31.6%; Shiga inhibitor: 84.9*; Sm TGR inh: 9.0%; Cycloheximide cs: 57.6*

How did Cc1ccc(CNC(=O)CSc2nc3ccccc3[nH]2)cc1 do in these assays?
FMDV antiviral: 3.2%; Shiga inhibitor: 13.8; Sm TGR inh: -1.6%; Cycloheximide cs: 14.6*

What do the screens show for `CC[C@H](C)[C@H](NC(=O)[C@H](C)NC(=O)[C@H](Cc1cnc[nH]1)NC(=O)[C@@H]1CCCN1C(=O)CNC(=O)[C@H](CC(C)C)NC(=O)[C@H](CC(C)C)NC(=O)[C@H](Cc1ccc(O)cc1)NC(=O)CNC(=O)[C@H](C)NC(=O)[C@H](CO)NC(=O)[C@H](CC(N)=O)NC(=O)[C@H](CC(C)C)NC(=O)[C@@H](NC(=O)[C@H](Cc1c[nH]c2ccccc12)NC(=O)CN)[C@@H](C)O)C(=O)N[C@@H](CC(=O)O)C(=O)N[C@@H](CC(N)=O)C(=O)N[C@@H](Cc1cnc[nH]1)C(=O)N[C@@H](CCCNC(=N)N)C(=O)N[C@@H](CO)C(=O)N[C@@H](Cc1ccccc1)C(=O)N[C@@H](CO)C(=O)N[C@@H](CC(=O)O)C(=O)N[C@@H](CCCCN)C(=O)N[C@@H](Cc1cnc[nH]1)C(=O)NCC(=O)N[C@@H](CC(C)C)C(=O)N[C@H](C(N)=O)[C@@H](C)O`?
Shiga inhibitor: -9.4; Cycloheximide cs: -9.3

What do the screens show for `Cc1ccc(-c2noc(CN(C(=O)c3ccc(C(C)(C)C)cc3)C(C)C)n2)cc1`?
FMDV antiviral: 23.6%; Sm TGR inh: 1.8%

Results for CSc1nnc(NC(=O)c2nc(S(=O)(=O)Cc3ccccc3)ncc2Cl)s1 ?
FMDV antiviral: 6.31µM*; Shiga inhibitor: 68.0*; Sm TGR inh: 12.6µM*; Cycloheximide cs: 53.8*

Results for Cc1nc2ccc(NC(=O)c3ccc(=O)[nH]c3)cc2s1 ?
FMDV antiviral: -9.9%; Shiga inhibitor: 19.3; Sm TGR inh: 1.8%; Cycloheximide cs: -6.2

How did Nc1cc2sc(-c3ccc(C(=O)O)cc3)nc2cc1Cl do in these assays?
FMDV antiviral: -59.6%; Shiga inhibitor: 30.8*; Sm TGR inh: -11.8%; Cycloheximide cs: 25.7*

What do the screens show for `Cc1ccc(CNC(=O)Cn2c(=O)n(-c3cccc(Cl)c3)c(=O)c3sc4ccccc4c32)cc1`?
FMDV antiviral: -24.4%; Sm TGR inh: -1.8%

How did CCN(CC)c1ccc2cc(-c3nc(-c4cccs4)no3)c(=O)oc2c1 do in these assays?
FMDV antiviral: 23.8%; Sm TGR inh: 0.1%

How did COc1ccccc1CCNC(=O)Cn1ccc2cc(S(=O)(=O)N3CCCCC3)ccc21 do in these assays?
FMDV antiviral: 0.7%; Sm TGR inh: 0.4%

What do the screens show for `CCN(CC)CCN(C(=O)c1ccc2c(c1)OCCO2)c1nc2cc3c(cc2s1)OCO3`?
FMDV antiviral: -16.3%; Shiga inhibitor: -14.6; Sm TGR inh: 4.8%; Cycloheximide cs: -4.0

What do the screens show for `O=C(Cn1cc(C(=O)c2ccncc2)c(=O)c2cc(F)ccc21)Nc1ccc(Cl)cc1`?
FMDV antiviral: -13.9%; Sm TGR inh: -7.9%

How did COc1ccc(C(=O)NCC(c2ccco2)S(=O)(=O)c2cccs2)cc1OC (stereo not given) do in these assays?
FMDV antiviral: -16.1%; Sm TGR inh: 1.26µM*

How did O=C(Nc1ccc(OC(F)(F)F)cc1)c1ccc2nccnc2c1 do in these assays?
FMDV antiviral: inconclusive; Shiga inhibitor: 79.4*; Sm TGR inh: 19.6%; Cycloheximide cs: 27.2*

How did NC(=O)CCCCn1ccc(NC(N)=NCC(F)(F)F)n1 do in these assays?
FMDV antiviral: -4.2%

How did CCOC(=O)C1CCCN(C(=O)c2c(C)nn(-c3ccc(F)cc3)c2-n2cccc2)C1 (stereo not given) do in these assays?
FMDV antiviral: -23.4%; Sm TGR inh: 0.3%

What do the screens show for `CC(C)(C)C1CCNC(=O)CC1` (stereo not given)?
FMDV antiviral: -24.3%

What do the screens show for `CSc1cc2c(cc1C(F)(F)F)N(C(=O)Nc1cccnc1)CC2`?
FMDV antiviral: -6.2%; Shiga inhibitor: -3.8; Cycloheximide cs: -2.8

Results for O=C(NCc1ccco1)c1ccc([N+](=O)[O-])o1 ?
FMDV antiviral: -20.0%; Shiga inhibitor: 50.5; Sm TGR inh: 28.2µM*; Cycloheximide cs: 12.4*
